Source: PubChem (National Center for Advancing Translational Sciences (NCATS))
D3 ag: agonists of human D3 dopamine receptor; 0.58% of 410,000 active; max activation, %; P35462; D3R DiscoveRx beta-arrestin cells, luminescence, 90 min; in the data active = max activation above about 30%
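Cells at 1500/well, incubated overnight, then treated with pinned compounds (dopamine as control) for 90 min at 37 degrees C. DiscoveRx reagent added for 30 - 60 minutes at room temperature; luminescence read.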
D1 potentiator: potentiators of human D1 dopamine receptor; potentiation, % at 10 µM; 0.036% of 360,000 active; HEK293 TREx D1 cells, calcium flux, dopamine EC20 potentiation; P21728; in the data active = potentiation above about 30%
Target sequence (P21728 whole entry, looked up): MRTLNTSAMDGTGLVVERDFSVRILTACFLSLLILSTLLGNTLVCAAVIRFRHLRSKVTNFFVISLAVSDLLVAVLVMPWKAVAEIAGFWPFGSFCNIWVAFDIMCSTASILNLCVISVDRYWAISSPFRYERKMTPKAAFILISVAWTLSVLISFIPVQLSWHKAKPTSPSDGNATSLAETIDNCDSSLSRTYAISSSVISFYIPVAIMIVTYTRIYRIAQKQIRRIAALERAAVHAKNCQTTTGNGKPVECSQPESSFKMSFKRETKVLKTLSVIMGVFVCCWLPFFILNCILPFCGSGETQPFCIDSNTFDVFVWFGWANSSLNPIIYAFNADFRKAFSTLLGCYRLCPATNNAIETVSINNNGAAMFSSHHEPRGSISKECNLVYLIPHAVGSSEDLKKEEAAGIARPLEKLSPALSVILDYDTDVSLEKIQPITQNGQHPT
D1 agonist: activates the human D1 dopamine receptor; P21728; HEK293 T-REx D1 cells, calcium flux, agonist mode; activation, % at 2 µM; 1% of 360,000 active; AID 504660; in the data active = activation above about 30%
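Agonism was scored from calcium flux recorded over 180 s (1 read/s) after pintool compound addition, following a 10-cycle baseline. Cells were inducible force-coupled HEK293 TREx D1, plated overnight at 30 C and loaded with no-wash calcium dye.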
DRD3 antagonist: blocks the human D3 dopamine receptor | P35462 | D3R cells, DiscoveRx beta-arrestin luminescence, antagonist mode; stronger effect = lower value | max response, negative = inhibition, % | 2.5% of 360,000 active | AID 652054; in the data active = max response below about -50%; inconclusive = no clear call, values can overlap the other calls
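Cells expressing the human receptor were seeded at 1500 cells/well, incubated overnight at 37 degrees C in 5% CO2, then exposed to library compounds with dopamine controls for 90 minutes at 37 degrees C before luminescent detection.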
D1 antag: blocks dopamine activation of the human D1 receptor | 3.2% of 360,000 active | HEK293 TREx D1 cells, calcium flux, dopamine EC80; stronger effect = lower value | AID 504652 | activity change, negative = inhibition, % at 10 µM; in the data active = activity change below about -30%
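Inducible Hek293 Trex D1 cells (tetracycline, overnight, 30 C). Calcium dye 30–90 min RT. Antagonist mode: EC80 dopamine added after 180 s compound read.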
Large screens that a line does not name were inactive; ! = not confirmed by another sample. Shown are actives, neighbours in structure and some others; about 6.1% of the full set was active somewhere.

OCCN1CCN(c2ncnc3c2c(-c2ccccc2)cn3-c2ccc(F)cc2)CC1	DRD3 antagonist -75
CC(C)(O)C#Cc1ccc(CN2CCN(CCc3ccccc3)C(CCO)C2)s1 (centres undefined)	D1 antag -37.1
CC(=O)c1cc(NC(=O)c2ccc(Cl)cc2)c(=O)oc1/C=C/N(C)C	D1 agonist 108, DRD3 antagonist -72
C[C@H]1CNC(=O)c2c(C(=O)N[C@@H](Cc3c[nH]c4ccccc34)C(=O)OC(C)(C)C)ncn21	none (no result: D1 potentiator, D1 agonist, D1 antag)
Nc1c(S(=O)(=O)c2ccccc2)nnn1-c1ccccc1	none
COc1ccc(-c2noc(-c3ccc(N4CCN(C)CC4)c([N+](=O)[O-])c3)n2)cc1	none (no result: DRD3 antagonist)
O=C(NCc1cccs1)C1CC(c2ccc(Cl)c(Cl)c2)=NO1 (centres undefined)	none
O=C(/C(=C/c1ccc(Cl)cc1)c1nc2ccccc2[nH]1)c1cccs1	DRD3 antagonist -65.2
CCOC(=O)c1[nH]c(C)c(C(=O)OCC(=O)NCc2ccc(OC)cc2)c1C	none
CCCOC(=O)c1ccc(Oc2cn[nH]c2-c2ccc(OCC)cc2O)cc1	none
O=C(Nc1ccc(F)c(F)c1)C1CCCN(S(=O)(=O)c2cccc3nonc23)C1 (centres undefined)	D1 agonist 33!
CCn1c(COc2ccc(OC)cc2)nc2ccccc21	none
O=C(N/N=C(\c1ccccc1)c1cccnc1)c1cccc(F)c1	DRD3 antagonist -75, D1 antag -41
CCOc1ccccc1NC(=O)Cn1c(=O)n(Cc2ccco2)c(=O)c2cccnc21	none (no result: DRD3 antagonist)
CCN(CC)C(=O)c1[nH]cnc1C(=O)N[C@H](C)c1ccccc1	none
CCn1c(SCC(=O)NNC(=O)Cc2ccccc2)nnc1-c1ccccc1	DRD3 antagonist -51
Cc1cc(OCC(O)CN2CCc3ccccc3C2)cc(C(C)C)c1 (centres undefined)	DRD3 antagonist -68.1
COc1cc(C(=O)Nc2ccc(S(=O)(=O)Nc3cc(C)on3)cc2)cc(OC)c1OC	DRD3 antagonist inconclusive, D1 antag -79
O=C(COc1ccc(Cl)cc1)Nc1ccccc1C(=O)NCc1cccnc1	D1 agonist 88
COc1ccc(C(CNC(=O)c2cccc(S(=O)(=O)Nc3ccc(C)cc3)c2)N2CCCCC2)cc1 (centres undefined)	DRD3 antagonist -64
CCc1ccc(OCCCC(=O)Nc2nccs2)cc1	D1 antag -30.2
CCCNC(=O)C(Cc1cccc(C#N)c1)NC(=O)c1ccc(C#N)cc1 (centres undefined)	D3 ag 90
O=C(O)CCC(=O)N1CCN(c2nc3ccccc3s2)CC1	D1 antag -69.0
CCCc1ccc(C(O)c2ncc(-c3ccc(OC)cc3)[nH]2)cc1 (centres undefined)	DRD3 antagonist inconclusive (no result: D1 potentiator, D1 agonist, D1 antag)
COc1ccccc1CN1CCNC(=O)C1CC(=O)NC1CCCCCC1 (centres undefined)	none
COc1cc(OC)c2c(-c3ccccc3)cc(=O)oc2c1C(CC(=O)N1CCN(c2ccccc2)CC1)c1ccc(N(C)C)cc1 (centres undefined)	DRD3 antagonist inconclusive
CN(c1ccc(C(=O)Nc2ccc3c(c2)OCO3)cc1)S(C)(=O)=O	none
COc1ccc(C(=O)N2CCCC(c3ccccc3)C2)cc1 (centres undefined)	DRD3 antagonist inconclusive
CC(=O)c1c(C)[nH]c(C(=O)CN2CCN(S(=O)(=O)c3ccccc3[N+](=O)[O-])CC2)c1C	D1 antag -31
CCC(c1nnnn1Cc1cccs1)N1CCN(C2CCCC2)CC1 (centres undefined)	DRD3 antagonist -63
CCOC(=O)c1ccc(N/C=C\C(=O)c2cccc(OC)c2)cc1	D1 antag -46
CCN(C[C@H]1N[C@@](Cc2ccccc2)(C(=O)OC)[C@H]2C(=O)N(Cc3ccccc3)C(=O)[C@@H]12)S(=O)(=O)c1ccccc1	DRD3 antagonist -72.2 (no result: D1 potentiator, D1 agonist, D1 antag)
Cc1[nH]nc2c1/C(=N\O)CCC2	none
Cn1nc(N2CCN(S(=O)(=O)c3ccccc3)CC2)c(=O)n(C)c1=O	none
Cc1cc(=O)n2[nH]c(-c3ccco3)nc2n1	none
CCOc1ccc(N(CC(=O)Nc2ccc(C)c(C)c2)S(=O)(=O)c2c(C)noc2C)cc1	DRD3 antagonist -65.7
CCOC(=O)Nc1sc2c(c1C#N)CCC(C)C2 (centres undefined)	none
CCCCCCOC(=O)c1ccc(NC(=O)c2cc(OC)c(OC)c(OC)c2Br)cc1	D1 agonist 46, DRD3 antagonist inconclusive (no result: D1 antag)
COc1ccc(C(CNC(=O)c2cccc(S(=O)(=O)NCc3ccccc3)c2)N(C)C)cc1 (centres undefined)	DRD3 antagonist -71
Cc1cccc(-c2noc(-c3ccc(N4CCN(C)CC4)c([N+](=O)[O-])c3)n2)c1	none (no result: DRD3 antagonist)
O=C(Nc1cccc2ncccc12)c1ccc([N+](=O)[O-])o1	D1 antag -39
Cc1c(C(=O)Nc2ccc(Nc3ccccc3)cc2)cccc1[N+](=O)[O-]	none
CN(C)CCCN(C(=O)c1cccs1)c1nc(-c2ccccc2)cs1	DRD3 antagonist -52.6
COc1ccc(C)cc1NC(=O)c1nnn(-c2c(C)cccc2C)c1C	none (no result: DRD3 antagonist)
CCN(CC)CCNC(=O)c1ccc(N)cc1	none
COC(=O)C1CCN(Cc2cn(-c3ccccc3)nc2-c2ccc3c(c2)OCO3)CC1	DRD3 antagonist -69.0
COc1cc(/C=N/NC(=O)C[n+]2ccccc2)cc(OC)c1OC(C)=O	D1 antag -79.4
CC(=O)N1CCc2cc(S(=O)(=O)NC(CC(C)C)C(=O)Nc3ccc(C(C)C)cc3)ccc21 (centres undefined)	none (no result: DRD3 antagonist)
CN(CC(=O)Nc1ccccc1C(F)(F)F)C(=O)C1=COCCO1	none
COc1ccc(-n2c(COc3cccc4cccnc34)nnc2SCC(=O)O)cc1	none
Cc1cc(=O)[nH]c(SCCCOc2ccc(F)cc2)n1	none
Clc1cccc(CNc2ccn3nc(-c4cccc(OCc5ccccc5)c4)cc3n2)c1	none (no result: D1 potentiator, D1 agonist, D1 antag)
O=C1Nc2ccccc2C(O)(C(=O)NCc2ccc3c(c2)OCO3)N1c1ccc(Cl)c(Cl)c1 (centres undefined)	D1 agonist 31
CCOC(=O)c1sc(N2N=C(C)/C(=C\c3ccc(OCC(=O)OC)cc3)C2=O)nc1C	DRD3 antagonist -70
COc1ccc(NC(=O)N(CCN2CCCC2)Cc2cc3cc(OC)c(OC)cc3[nH]c2=O)cc1	DRD3 antagonist inconclusive
CCCCn1c(=N)n(CC(O)COc2ccc(C)cc2)c2ccccc21 (centres undefined)	none
OCCC1CN(Cc2cc3c(cc2Cl)OCO3)CCN1C1CCCCC1 (centres undefined)	none
COc1cc(C(=O)N2CCc3c([nH]c4ccccc34)C2c2ccc(F)cc2)cc(OC)c1OC (centres undefined)	none (no result: DRD3 antagonist)
COc1ccc(C2=C(c3ccc(OC)c(OC)c3)CN3CCCCC3C2)cc1 (centres undefined)	none (no result: D1 potentiator, D1 agonist, D1 antag)
CCCCN1C(C(=O)c2ccccc2)=C(OC(=O)CC)c2ccccc2S1(=O)=O	none (no result: DRD3 antagonist)
Cc1ccc(-c2cc(C(F)(F)F)n3nc(C(=O)Nc4sc5c(c4C#N)CCC(C)C5)cc3n2)cc1 (centres undefined)	D1 antag -37.3 (no result: DRD3 antagonist)
CC1=CC(C)(C)N(C(=O)c2ccc(F)cc2)c2cc3c(cc21)OCO3	D1 agonist 71.8
COC(=O)CSc1nc2ccc(C)cc2[nH]1	D1 antag -36
COc1ccc(OC)c(-c2csc(NC(=O)COC(=O)C3(C)CC3(Cl)Cl)n2)c1 (centres undefined)	D1 antag -48
Cc1c(CN(C)C(=O)c2cc(-c3ccccc3)nc3ccc(Br)cc23)cnn1C	none (no result: DRD3 antagonist)
